Screens deposited in PubChem by several laboratories.
eIF4E 4G PPI: eIF4E/eIF4G interaction inhibition in translation initiation; inhibition, % at 21.7 µM; P63073+Q04637; AID 782; 220,000 compounds, 0.37% hits; TR-FRET eIF4E-eIF4GI(517-606) binding, 2 h;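 active = inhibition above about 30%, limit read from the data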
PABP FP inh: blocks human PABP binding to poly(A) RNA. P11940. fluorescence polarization. calls only at 35 µM. 290,000 compounds, 1% hits;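 note: calls also rest on retests at 20 µM and on dose response follow-up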
PERK inh: human PERK inhibition, primary cell-based screen; Q9NZJ5; CHO PERK-DD fusion, SEAP luminescence translation reporter; inhibition, % at 5.6 µM; 220,000 compounds, 0.17% hits; AID 1416;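 active = inhibition above the mean inhibition of all tested compounds plus 3 SD, set separately per screening campaign, cut at about 2.9% in these data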;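 note: PERK kinase domain activated by AP20187 dimerizer at 100 nM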
Target sequence (Q9NZJ5 whole entry, looked up, the tested form may be a part): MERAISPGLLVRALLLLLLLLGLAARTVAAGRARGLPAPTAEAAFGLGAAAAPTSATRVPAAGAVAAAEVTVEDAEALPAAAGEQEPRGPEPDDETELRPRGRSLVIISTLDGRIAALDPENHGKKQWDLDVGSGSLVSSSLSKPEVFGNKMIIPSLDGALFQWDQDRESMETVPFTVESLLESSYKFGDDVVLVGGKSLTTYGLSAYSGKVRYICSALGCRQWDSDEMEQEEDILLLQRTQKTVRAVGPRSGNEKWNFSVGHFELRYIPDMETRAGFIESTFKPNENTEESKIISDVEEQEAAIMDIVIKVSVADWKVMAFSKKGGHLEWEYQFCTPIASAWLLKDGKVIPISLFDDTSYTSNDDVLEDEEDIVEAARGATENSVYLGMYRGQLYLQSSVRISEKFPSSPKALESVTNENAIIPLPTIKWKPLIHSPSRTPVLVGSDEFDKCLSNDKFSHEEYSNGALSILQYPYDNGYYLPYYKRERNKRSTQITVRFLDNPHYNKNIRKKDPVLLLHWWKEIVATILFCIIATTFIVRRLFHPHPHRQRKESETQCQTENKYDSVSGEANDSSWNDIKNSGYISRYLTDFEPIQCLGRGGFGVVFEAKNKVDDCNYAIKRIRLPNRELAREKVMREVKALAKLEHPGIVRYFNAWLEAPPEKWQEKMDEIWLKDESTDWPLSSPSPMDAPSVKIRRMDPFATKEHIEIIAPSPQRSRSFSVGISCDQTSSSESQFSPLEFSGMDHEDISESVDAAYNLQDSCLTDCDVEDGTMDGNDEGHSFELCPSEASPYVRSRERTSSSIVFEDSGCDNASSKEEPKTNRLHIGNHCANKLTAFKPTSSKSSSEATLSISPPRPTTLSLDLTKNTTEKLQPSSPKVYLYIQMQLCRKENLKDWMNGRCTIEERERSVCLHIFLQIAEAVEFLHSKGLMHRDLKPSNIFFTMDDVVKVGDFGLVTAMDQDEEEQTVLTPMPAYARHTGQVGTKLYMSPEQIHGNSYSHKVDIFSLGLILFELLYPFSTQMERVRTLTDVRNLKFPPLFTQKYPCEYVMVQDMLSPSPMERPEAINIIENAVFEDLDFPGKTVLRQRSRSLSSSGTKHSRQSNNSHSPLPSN
eIF4H FP inh: inhibitors of RNA binding by human eIF4H; 290,000 compounds, 0.94% hits; Q15056; eIF4H fluorescence polarization binding assay; inhibition, % at 35 µM;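 note: calls also rest on retests at 20 µM and on dose response follow-up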
PABP1 MLLE inh: inhibitors of microRNA-mediated deadenylation, human PABP1 MLLE binding. P11940. GST-MLLE / FITC-PAM2 fluorescence polarization. inhibition, % at 20 µM. 360,000 compounds, 0.36% hits; in the data active = inhibition above about 35%, passing the limit was not always enough
A number is an active result; i = inactive; ? = inconclusive; nt = no result shown; + = active, no number; [ ] = another dose, or the depositor's remark. Only some compounds are listed: those with a hit (about 1.6% of all), similar ones and a draw of the others. Unless noted, the rule behind the calls is not given here.

SMILES | eIF4E 4G PPI | PABP FP inh | PERK inh | eIF4H FP inh | PABP1 MLLE inh
Cc1cc(=O)cc(C)n1-c1ccc(F)cc1F | i | + | i | i | i
CCc1nnc(NC(=O)CSc2ccc(-c3ccco3)nn2)s1 | i | + | i | 95.3 | i
CN1/C(=C/C=C(/C#N)C(N)=O)C(C)(C)c2ccccc21 | i | i | i | 54.9 | i
CC(C)(C)c1ccc(C(=O)NCc2nnc(SCC(=O)NCc3ccco3)o2)cc1 | nt | i | nt | 52.5 | i
CCCCC(=O)Nc1ccccc1CC | i | i | i | i | i
CC(=O)c1c2c3c(c(Br)ccc3n(C)c1=O)C(=O)c1ccccc1-2 | nt | nt | nt | nt | 59.1
CC(=O)Nc1ccc2cc3ccc(NC(C)=O)cc3nc2c1 | i | + | i | 77 | i
O=C(NNC(=S)NC(=O)c1ccccc1)c1ccc([N+](=O)[O-])cc1 | nt | i | nt | i | i
C/C(=N\NC(=O)Cc1c(C)[nH][nH]c1=O)c1cccc(Br)c1 | 97.3 | i | i | i | i
Cc1ccc(S(=O)(=O)c2nc(-c3ccccc3)oc2N2CCC(C(N)=O)CC2)cc1 | nt | i | nt | i | i
COc1ccc(NC(=O)CSc2nc(O)c(Cc3ccccc3)c(=O)[nH]2)cc1 | i | i | i | i | 39.6
N#CC1=C2N=C(N)c3ccccc3N2C2=C(C(=O)CCC2)C1c1ccccc1F (centres undefined) | i | ? | i | ? | i
O=S(=O)(c1ccc(Cl)cc1)N1CCCc2ccccc21 | nt | i | nt | i | i
CCC(CC)CN1C(Nc2ccccc2)=NC[C@@H]1C | nt | i | nt | i | i
CCCCNc1nccnc1-c1cccc(C=O)c1 | nt | nt | nt | nt | i
O=C(Nc1ccccc1)Nc1ccno1 | i | i | i | i | i
Cc1ccc(S(=O)(=O)N2C[C@@H]3[C@H]4CC[C@H](C4)[C@@H]3[C@@H](C)[C@H]2C#N)cc1 | nt | nt | nt | nt | i
O=C1CC(c2ccco2)CC(O)=C1C=Nc1cc(Cl)cc(Cl)c1 (centres undefined) | 52 | i | i | i | i
CCCn1c(N)c(C(=O)CN2CCN(S(=O)(=O)c3cccc(Cl)c3)CC2)c(=O)[nH]c1=O | nt | nt | nt | nt | i
Cc1ccc(NC(=O)C2C3CCC(O3)C2C(=O)O)cc1C (centres undefined) | nt | i | nt | i | i
O=C1CCC(=O)N1c1ccc(-c2nc3ccccc3s2)cc1 | i | i | i | 61.3 | i
CC(=O)c1cccc(N(C(=O)c2ccco2)C(C(=O)NC2CCCC2)c2ccccc2F)c1 (centres undefined) | nt | i | nt | i | i
O=C(Cc1ccc(Cl)cc1)OCc1nnc(-c2ccccc2)o1 | 88.0 | i | i | i | i
N#Cc1c(Nc2cccc(F)c2)sc2c(O)cc(=O)[nH]c12 | i | + | i | 55.7 | i
Cc1ccc(C)c(NS(=O)(=O)c2ccc3[nH]c(=O)oc3c2)c1 | i | + | i | ? | i
SMILES | eIF4E 4G PPI | PABP FP inh | PERK inh | eIF4H FP inh | PABP1 MLLE inh
O=C(N=C1SC2CS(=O)(=O)CC2N1CCc1ccccc1)C1CC1 (centres undefined) | nt | i | nt | i | i
NC(=O)C1CCCNC1 (centres undefined) | i | + | nt | 79 | i
O=C(O)CCCCCN1C(=O)/C(=C/c2cn(-c3ccccc3)nc2-c2cccs2)SC1=S | nt | nt | nt | nt | i
CCOC(=O)c1c(NC(=O)CC(C)C)sc(C(C)=O)c1C | i | i | i | i | i
COc1ccc(S(=O)(=O)N2CCCCC2)cc1NC(=O)Cc1cccs1 | nt | nt | nt | nt | i
CCCCCCCCCCOC(=O)C[N+](C)(C)C/C=C(/C)Cl | i | i | i | i | i
O=C(CSc1nnc(CNc2ccccc2)o1)N1CCc2ccccc21 | 36.0 | i | i | i | i
CCCCc1ccc(NC(=O)CC(C)=O)cc1 | i | i | i | i | i
O=C(OCc1cn([C@@H]2C[C@H](c3ccc(Cl)cc3)N(C(=O)C3CCCCC3)C[C@H]2O)nn1)c1ccccc1 | nt | nt | nt | nt | i
COc1ccc(NC(=O)C2Cc3ccccc3CN2C(=O)c2ccccc2)cn1 (centres undefined) | i | ? | i | ? | 71
COc1ccc(C(=O)Nc2ccc(N3CCN(C(C)=O)CC3)cc2)cc1[N+](=O)[O-] | i | + | i | + | nt
Cc1cccc(N2C(=O)CC(Sc3ccccc3C(=O)O)C2=O)c1 (centres undefined) | i | i | i | i | i
COc1ccccc1NS(=O)(=O)c1cc([N+](=O)[O-])ccc1N/N=C/c1sc(N2CCOCC2)nc1-c1ccccc1 | i | + | i | 70.7 | i
